Our source for the Percent Effect values is ChEMBL document CHEMBL3988442, “University of Dundee, Small-Polar-MMV Screening Library” (2021).

Holding throughout (set-up): scale not given: direction of the effect not stated beside the values
In test [1] the target is Protein translocase subunit SecA (Escherichia coli (strain K12)) (UniProt P10408). Briefly: Assay to Identify E. coli SecA ATPase Inhibitors. It is filed as functional. As to conditions: 30 µM.
The target of test [2] is T1, Ubiquitin-activating enzyme e1, putative (Leishmania donovani (strain BPK282A1)) (UniProt E9BSI1).
T1 sequence (whole entry): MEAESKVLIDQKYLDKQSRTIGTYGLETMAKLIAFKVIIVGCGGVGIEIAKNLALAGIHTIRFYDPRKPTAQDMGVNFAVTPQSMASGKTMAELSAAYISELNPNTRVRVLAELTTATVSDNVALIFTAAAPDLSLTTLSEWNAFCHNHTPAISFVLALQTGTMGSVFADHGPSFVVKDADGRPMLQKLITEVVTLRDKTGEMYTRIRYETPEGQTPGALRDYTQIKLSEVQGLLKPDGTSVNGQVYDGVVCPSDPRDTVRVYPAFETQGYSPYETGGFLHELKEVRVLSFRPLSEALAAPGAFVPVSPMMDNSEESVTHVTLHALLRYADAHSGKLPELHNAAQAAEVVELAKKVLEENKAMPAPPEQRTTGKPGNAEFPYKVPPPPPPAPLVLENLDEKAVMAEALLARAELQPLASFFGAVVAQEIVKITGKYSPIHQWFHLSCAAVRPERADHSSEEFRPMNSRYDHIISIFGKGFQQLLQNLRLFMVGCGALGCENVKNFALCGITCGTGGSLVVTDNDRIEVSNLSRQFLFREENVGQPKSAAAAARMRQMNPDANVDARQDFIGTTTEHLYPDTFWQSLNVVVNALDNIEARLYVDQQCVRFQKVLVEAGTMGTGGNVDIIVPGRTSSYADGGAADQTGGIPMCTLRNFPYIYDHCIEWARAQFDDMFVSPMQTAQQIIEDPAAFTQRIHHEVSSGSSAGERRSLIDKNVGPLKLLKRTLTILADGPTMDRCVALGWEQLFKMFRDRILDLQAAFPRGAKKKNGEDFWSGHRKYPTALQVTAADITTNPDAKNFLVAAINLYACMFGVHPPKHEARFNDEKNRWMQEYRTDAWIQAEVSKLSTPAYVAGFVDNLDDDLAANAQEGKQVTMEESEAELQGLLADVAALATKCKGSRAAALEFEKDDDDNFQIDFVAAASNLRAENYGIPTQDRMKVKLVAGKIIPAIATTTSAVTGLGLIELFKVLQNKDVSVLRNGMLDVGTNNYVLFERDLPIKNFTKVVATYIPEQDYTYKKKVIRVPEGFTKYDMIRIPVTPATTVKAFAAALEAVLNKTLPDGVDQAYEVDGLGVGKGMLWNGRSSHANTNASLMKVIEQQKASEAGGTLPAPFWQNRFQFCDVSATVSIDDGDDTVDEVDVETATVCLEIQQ
The experiment in a line: Leishmania donovani Ubiquitin Activating Enzyme (LdE1). The conditions noted are these: 30 µM. It is filed as functional.

The target in test [3] is AMP-activated protein kinase, AMPK (Homo sapiens) (UniProt P54646+O43741+P54619+Q9UGJ0+Q9Y478+Q13131+Q9UGI9). The experiment in a line: AMP-dependent Kinase enzyme assay. An in vitro enzyme assay that detects ADP turnover that is directly proportional to AMPK activity. This uses naive AMPK that is activated during the assay with MK-8722. It is filed as functional. The conditions noted are these: 30 µM.

Test [4] has as its target Sialic acid-binding Ig-like lectin 9 (Homo sapiens) (UniProt Q9Y336). Briefly: Hs-Siglec9 ALPHAscreen SOP 20170721. The conditions noted are these: 10 µM.
The next test deals with Trypanosoma cruzi. Briefly: Trypanosoma cruzi phosphomannomutase and mannose-1-phosphate guanylyltransferase assay. It is filed as functional. As to conditions: 10 µM.
For test [5], the target named is T2, Arginase-2, mitochondrial (Homo sapiens) (UniProt P78540).
T2 sequence (whole entry): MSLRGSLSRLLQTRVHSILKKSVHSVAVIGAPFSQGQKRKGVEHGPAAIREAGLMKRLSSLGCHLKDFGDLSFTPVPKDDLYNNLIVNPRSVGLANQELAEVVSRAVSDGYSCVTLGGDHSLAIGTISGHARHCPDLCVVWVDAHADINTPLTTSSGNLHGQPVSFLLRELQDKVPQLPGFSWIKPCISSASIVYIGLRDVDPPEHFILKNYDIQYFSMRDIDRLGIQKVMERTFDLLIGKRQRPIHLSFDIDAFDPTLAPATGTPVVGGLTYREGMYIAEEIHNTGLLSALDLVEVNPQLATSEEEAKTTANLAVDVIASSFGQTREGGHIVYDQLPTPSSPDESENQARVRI
Briefly: in vitro enzyme assay to detect the production of urea directly proportional to the activity of Arginase II. Also: in the data most compounds retested in dose-response had high values. It is filed as functional. As to conditions: 33.3 µM.

For test [6], the target named is T3, Proteasome subunit beta (Trypanosoma cruzi) (UniProt O96673).
T3 sequence (whole entry): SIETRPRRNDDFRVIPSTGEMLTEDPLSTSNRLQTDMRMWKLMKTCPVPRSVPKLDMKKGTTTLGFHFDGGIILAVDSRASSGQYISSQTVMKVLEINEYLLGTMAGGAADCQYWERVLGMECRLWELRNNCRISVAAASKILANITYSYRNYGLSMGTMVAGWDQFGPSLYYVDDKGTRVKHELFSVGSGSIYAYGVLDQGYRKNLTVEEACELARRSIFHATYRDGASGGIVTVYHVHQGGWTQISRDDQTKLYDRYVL
The experiment in a line: Trypanosoma cruzi proteasome chymotrypsin-like activity (TcProtChymo) assay. Also: in the data most compounds retested in dose-response had high values. It is filed as functional. The conditions noted are these: 9.37 µM.

Another test is filed under the species Homo sapiens. Briefly: To identify inhibition of the IFN signalling (Jak-Stat) pathway via expression of an eGFP reporter gene under the control of an IFN-stimulated response element (ISRE) containing MxA promoter. It is filed as functional. As to conditions: 30 µM.
For test [7], the target named is T4, Tyrosyl-tRNA synthetase, putative (Trypanosoma cruzi (strain CL Brener)) (UniProt Q4DSP6).
T4 sequence (whole entry): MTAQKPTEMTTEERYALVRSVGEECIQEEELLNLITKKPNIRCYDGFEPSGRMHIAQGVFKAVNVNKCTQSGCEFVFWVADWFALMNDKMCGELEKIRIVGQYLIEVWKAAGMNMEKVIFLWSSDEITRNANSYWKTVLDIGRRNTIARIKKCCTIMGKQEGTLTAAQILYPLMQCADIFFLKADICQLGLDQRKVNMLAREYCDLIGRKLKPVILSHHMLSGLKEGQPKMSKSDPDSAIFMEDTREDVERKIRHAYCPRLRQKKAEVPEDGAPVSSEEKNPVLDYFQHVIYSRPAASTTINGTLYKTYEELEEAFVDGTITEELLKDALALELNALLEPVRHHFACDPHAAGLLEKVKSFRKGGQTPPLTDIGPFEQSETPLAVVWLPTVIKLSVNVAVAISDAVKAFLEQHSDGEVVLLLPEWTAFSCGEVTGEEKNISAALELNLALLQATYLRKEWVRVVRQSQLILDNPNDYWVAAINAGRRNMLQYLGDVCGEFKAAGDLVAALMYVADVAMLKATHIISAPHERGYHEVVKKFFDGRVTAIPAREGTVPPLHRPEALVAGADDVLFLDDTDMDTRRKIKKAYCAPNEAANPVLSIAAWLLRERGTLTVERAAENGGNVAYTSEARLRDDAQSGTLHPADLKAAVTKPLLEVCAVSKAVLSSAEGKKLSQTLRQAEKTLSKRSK
The experiment in a line: Trypanosoma cruzi tyrosyl tRNA synthetase (TcYRS) _High Tyrosine SOP. Also: in the data most compounds retested in dose-response had high values. It is filed as functional. As to conditions: 30 µM.

The target of test [8] is T4, Tyrosyl-tRNA synthetase, putative (Trypanosoma cruzi (strain CL Brener)). The experiment in a line: Trypanosoma cruzi tyrosyl tRNA synthetase (TcYRS) SOP. It is filed as functional. As to conditions: 30 µM.
Test [9] deals with Chromo domain-containing protein 1 (Saccharomyces cerevisiae (strain ATCC 204508 / S288c) (Baker's yeast)) (UniProt P32657). Briefly: ScCHD-1 Enzyme Inhibition Assay. Also: in the data most compounds retested in dose-response had high values. As to conditions: 30 µM. It is filed as functional.
Chromo domain-containing protein 1 (Saccharomyces cerevisiae (strain ATCC 204508 / S288c) (Baker's yeast)), sequence (P32657 whole entry, the tested form may be a part): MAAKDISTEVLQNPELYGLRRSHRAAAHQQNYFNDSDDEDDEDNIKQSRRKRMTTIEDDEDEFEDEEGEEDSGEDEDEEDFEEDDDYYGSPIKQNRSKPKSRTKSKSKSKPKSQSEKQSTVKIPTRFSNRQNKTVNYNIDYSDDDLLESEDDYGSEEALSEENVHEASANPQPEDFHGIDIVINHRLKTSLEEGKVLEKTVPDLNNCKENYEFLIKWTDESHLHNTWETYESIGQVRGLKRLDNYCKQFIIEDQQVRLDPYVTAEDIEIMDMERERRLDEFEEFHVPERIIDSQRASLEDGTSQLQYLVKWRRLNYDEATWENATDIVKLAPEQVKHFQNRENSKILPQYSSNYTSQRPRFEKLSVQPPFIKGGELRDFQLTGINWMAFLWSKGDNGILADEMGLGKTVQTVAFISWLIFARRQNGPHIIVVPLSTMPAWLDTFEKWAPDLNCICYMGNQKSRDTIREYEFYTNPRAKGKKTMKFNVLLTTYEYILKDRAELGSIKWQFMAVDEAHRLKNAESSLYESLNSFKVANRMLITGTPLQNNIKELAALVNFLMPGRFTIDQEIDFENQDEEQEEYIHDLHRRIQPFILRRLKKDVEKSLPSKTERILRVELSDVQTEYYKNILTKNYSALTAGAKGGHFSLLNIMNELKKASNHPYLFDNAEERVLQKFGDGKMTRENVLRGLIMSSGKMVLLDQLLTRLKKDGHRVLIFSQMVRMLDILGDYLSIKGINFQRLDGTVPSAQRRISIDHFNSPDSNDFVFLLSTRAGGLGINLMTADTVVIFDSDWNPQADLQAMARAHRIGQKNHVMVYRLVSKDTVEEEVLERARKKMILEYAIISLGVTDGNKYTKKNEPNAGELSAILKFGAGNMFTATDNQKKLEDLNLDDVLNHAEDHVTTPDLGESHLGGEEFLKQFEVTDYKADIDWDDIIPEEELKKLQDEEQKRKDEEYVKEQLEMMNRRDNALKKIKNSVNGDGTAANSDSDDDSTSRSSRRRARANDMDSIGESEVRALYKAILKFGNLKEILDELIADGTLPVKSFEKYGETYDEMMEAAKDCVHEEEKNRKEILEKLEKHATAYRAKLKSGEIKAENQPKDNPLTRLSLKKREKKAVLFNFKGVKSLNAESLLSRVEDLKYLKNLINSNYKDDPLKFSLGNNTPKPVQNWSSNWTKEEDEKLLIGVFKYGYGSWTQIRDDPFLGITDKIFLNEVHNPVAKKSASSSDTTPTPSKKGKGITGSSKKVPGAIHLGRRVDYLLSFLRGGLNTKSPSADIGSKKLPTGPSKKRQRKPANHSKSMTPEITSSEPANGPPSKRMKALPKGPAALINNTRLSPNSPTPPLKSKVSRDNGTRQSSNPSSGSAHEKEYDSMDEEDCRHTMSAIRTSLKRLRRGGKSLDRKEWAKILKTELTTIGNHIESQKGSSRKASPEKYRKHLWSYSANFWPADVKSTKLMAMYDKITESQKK

Structures are written as SMILES. For some of these results: Potency and affinity values are given separately.

Protein translocase subunit SecA (Escherichia coli (strain K12)), sequence (P10408 whole entry): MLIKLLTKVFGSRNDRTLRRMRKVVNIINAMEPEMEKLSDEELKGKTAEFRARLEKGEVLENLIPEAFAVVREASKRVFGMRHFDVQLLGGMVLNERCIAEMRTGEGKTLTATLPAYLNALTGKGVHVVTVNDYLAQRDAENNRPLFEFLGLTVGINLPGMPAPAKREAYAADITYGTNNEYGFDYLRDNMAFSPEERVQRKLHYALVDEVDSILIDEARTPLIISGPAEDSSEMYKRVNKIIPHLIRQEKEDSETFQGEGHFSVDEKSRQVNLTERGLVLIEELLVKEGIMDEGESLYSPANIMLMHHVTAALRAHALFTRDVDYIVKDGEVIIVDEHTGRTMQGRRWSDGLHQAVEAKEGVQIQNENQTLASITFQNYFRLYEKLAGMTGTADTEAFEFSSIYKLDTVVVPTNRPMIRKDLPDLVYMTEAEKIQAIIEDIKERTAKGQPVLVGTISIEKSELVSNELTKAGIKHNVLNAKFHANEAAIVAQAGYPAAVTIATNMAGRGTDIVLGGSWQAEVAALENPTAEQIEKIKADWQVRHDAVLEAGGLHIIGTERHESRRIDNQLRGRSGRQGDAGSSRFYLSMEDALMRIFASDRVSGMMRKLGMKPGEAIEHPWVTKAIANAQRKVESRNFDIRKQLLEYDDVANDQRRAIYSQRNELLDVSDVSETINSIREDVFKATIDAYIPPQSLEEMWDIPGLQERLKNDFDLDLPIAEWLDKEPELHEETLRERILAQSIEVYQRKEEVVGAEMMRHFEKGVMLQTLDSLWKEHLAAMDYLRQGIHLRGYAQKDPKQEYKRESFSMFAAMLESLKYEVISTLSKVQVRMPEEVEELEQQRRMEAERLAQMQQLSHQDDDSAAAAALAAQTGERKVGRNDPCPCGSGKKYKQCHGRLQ
Sialic acid-binding Ig-like lectin 9 (Homo sapiens), sequence (Q9Y336 whole entry): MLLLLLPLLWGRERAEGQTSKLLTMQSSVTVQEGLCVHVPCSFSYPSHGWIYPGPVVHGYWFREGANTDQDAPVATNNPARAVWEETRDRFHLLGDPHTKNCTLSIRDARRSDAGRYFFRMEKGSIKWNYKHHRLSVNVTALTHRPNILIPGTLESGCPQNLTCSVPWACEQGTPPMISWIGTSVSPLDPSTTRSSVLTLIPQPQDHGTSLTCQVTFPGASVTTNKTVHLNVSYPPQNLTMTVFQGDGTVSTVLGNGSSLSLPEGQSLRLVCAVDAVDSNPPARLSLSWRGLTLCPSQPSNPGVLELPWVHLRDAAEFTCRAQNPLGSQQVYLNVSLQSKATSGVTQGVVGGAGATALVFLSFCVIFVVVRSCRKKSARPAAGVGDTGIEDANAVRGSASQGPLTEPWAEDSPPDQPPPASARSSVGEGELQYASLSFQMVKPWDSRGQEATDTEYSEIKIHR

With `O=C1CCSCC(C(=O)N2CCCC2)N1` (stereo unspecified), the Percent Effect was -1.89% in test [1]; 0% in test [2]; 2.29% in [3]; -5.9% in test [4]; -3.33% in the test on Trypanosoma cruzi; -1.36% in [5]. Further, the Percent Effect is 3.37% in test [6]; -3.33% in the test filed under Homo sapiens; 1.07% in test [7]; 5% in [8]; -1.55% in test [9].

As for `CCS(=O)(=O)CCNC(=O)c1ccc(-c2ccc(C)cc2)cc1F`, the Percent Effect is -3.31% in test [1]; 5.2% in [2]; -1.14% in test [3]; 2.26% in test [4]; -2.26% in the test with Trypanosoma cruzi; -2.76% in test [5]. Also, the Percent Effect is 14.6% in test [6]; 18.8% in the test listed under Homo sapiens; -14% in test [7]; 1.24% in [8]; 2.27% in test [9].

Take `Cc1cc(CN(Cc2cccs2)CC2CCCO2)no1` (stereo unspecified): the Percent Effect is -4.05% in [1]; 1.27% in [2]; 10.8% in test [3]; 3.07% in test [4]; -1.33% in the test with Trypanosoma cruzi; 4.95% in test [5]. The Percent Effect was 6% in test [6]; 6.19% in the test filed under Homo sapiens; -5.21% in test [7]; 0% in [8]; 16.7% in test [9].

Turning to `Cc1cccc(NS(=O)(=O)c2cc(C(=O)O)oc2C)c1Cl`, the Percent Effect is -6.42% in test [1]; 0% in test [2]; 0.702% in test [3]; 9.91% in test [4]; 6.18% in the test with Trypanosoma cruzi; -4.27% in test [5]. The Percent Effect in test [6] is 0.338%; in the test listed under Homo sapiens it was 3.85%; in [7], 1.94%; in test [8], 9.76%; in test [9], -7.97%.

Consider `COCc1nc(C(=O)N2CCCCC2Cn2cc(C)cn2)cs1` (stereo unspecified), for which the Percent Effect in test [1] was -5.14%; in [2], -2.6%; in [3], 6.14%; in [4], -7.79%; in the test on Trypanosoma cruzi, -5.19%; in test [5], -1.47%. The Percent Effect in [6] is 5.42%; in the test listed under Homo sapiens it was 6.8%; in test [7], -1.91%; in test [8] it was -4.71%; in test [9], -21.5%.

With `CCc1c(C(=O)N2CCCN(C(C)=O)CC2)cnn1C(C)(C)C`, the Percent Effect in test [1] is -5.01%; in test [2], 23.7%; in [3] it was -6.43%; in [4], 9.75%; in the test on Trypanosoma cruzi it was 3.27%; in test [5], 1.08%. Also, the Percent Effect in [6] was 6.68%; in the test filed under Homo sapiens it was -2.15%; in test [7], 7.39%; in [8], 25.9%; in test [9], -9.24%.

With `O=C(C1CCC1)N1CCN(Cc2ccsc2)[C@H]2CS(=O)(=O)C[C@H]21`, the Percent Effect in test [1] is -4.53%; in [2] it was 2.6%; in test [3] it was 1.04%; in test [4], 4.76%; in the test on Trypanosoma cruzi, -5.41%; in [5], 1.38%. For the same molecule, the Percent Effect is 15.8% in [6]; 2.92% in the test listed under Homo sapiens; 2.15% in test [7]; 3.7% in test [8]; -0.294% in test [9].

Take `COC[C@H]1CCC[C@]12CN(C(=O)NCc1ccccc1)CCO2`: the Percent Effect in [1] is -5%; in [2], 20%; in test [3], -4.55%; in test [4] it was 9.51%; with Trypanosoma cruzi, 2.75%; in [5], -7.22%. Also, the Percent Effect is 13.5% in test [6]; 2.52% in the test filed under Homo sapiens; 3.17% in test [7]; 10.3% in test [8]; -9.21% in test [9].

Regarding `CC(Cn1cccn1)NC(=O)Nc1nnc(C2CC2)s1` (stereo unspecified), the Percent Effect is -8.16% in [1]; 13% in test [2]; 2.37% in test [3]; 7.36% in [4]; 1.12% with Trypanosoma cruzi; -0.356% in test [5]. For the same molecule, the Percent Effect is -0.845% in test [6]; 10.7% in the test filed under Homo sapiens; 7.77% in test [7]; 12.2% in [8]; -5.78% in test [9].

Regarding `CCc1ncc2c(n1)CN(C(=O)COC)C2`, the Percent Effect is -3.52% in test [1]; 8.22% in test [2]; -3.13% in test [3]; -3.99% in test [4]; 2.55% with Trypanosoma cruzi; 1.36% in [5]. In addition, the Percent Effect in [6] was 12.1%; in the test listed under Homo sapiens, 8.48%; in [7] it was 9.68%; in [8], 22.5%; in [9], -4.35%.

For `COc1ccccc1C(O)CNC(=O)Nc1ncccc1C` (stereo unspecified), the Percent Effect was -3.85% in [1]; 12.7% in test [2]; 3.4% in test [3]; -8.4% in test [4]; 6.52% in the test on Trypanosoma cruzi; 0% in test [5]. In addition, the Percent Effect in test [6] is 8.27%; in the test listed under Homo sapiens, 16.1%; in test [7], 5.42%; in test [8], 16.5%; in test [9], -4.09%.
